# High-throughput results from PubChem.
# Shown are actives, neighbours in structure and some others; about 27% of the full set was active somewhere.
# CYP2C9 inhib: human CYP2C9 inhibition. P11712. CYP2C9 Supersomes, luciferin-H conversion, luminescence. inhibition, % at 5 µM. 96,000 tested, 20% active. AID 777;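 active = blocking of liver enzyme CYP2C9 beyond about 50% at 5 µM, limit read from the data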
# CYP2C19 inhib: human CYP2C19 inhibition; P33261; CYP2C19 Supersomes, luciferin-H EGE luminescence, 30 min; inhibition, % at 5 µM; 96,000 tested, 21% active;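 active = CYP2C19 inhibition above a set limit at 5 µM in the primary screen, cut at about 50% in these data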
# Target sequence (P33261 whole entry, looked up): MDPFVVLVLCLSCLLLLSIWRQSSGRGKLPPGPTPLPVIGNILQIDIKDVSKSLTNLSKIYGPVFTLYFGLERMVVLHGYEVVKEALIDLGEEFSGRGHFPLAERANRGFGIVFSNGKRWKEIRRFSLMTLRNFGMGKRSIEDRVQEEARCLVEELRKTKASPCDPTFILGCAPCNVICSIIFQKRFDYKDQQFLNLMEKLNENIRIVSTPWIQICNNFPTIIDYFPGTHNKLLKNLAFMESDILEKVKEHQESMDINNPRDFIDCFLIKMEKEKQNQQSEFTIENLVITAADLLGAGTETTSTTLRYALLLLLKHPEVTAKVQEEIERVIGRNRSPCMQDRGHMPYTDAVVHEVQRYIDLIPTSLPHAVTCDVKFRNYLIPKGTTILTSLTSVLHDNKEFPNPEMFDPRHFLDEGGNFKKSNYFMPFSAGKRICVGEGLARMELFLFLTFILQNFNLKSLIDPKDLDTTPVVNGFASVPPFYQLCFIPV
# CYP2C9 activ: CYP2C9 (human) activation. P11712. recombinant CYP2C9, luciferin-H conversion, luminescence; active compounds read high; factor 1 = untreated enzyme, 0 = blocked. activation factor at 5 µM. 96,000 tested, 1.4% active. AID 1024;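 active = activation factor of 2 or more for CYP2C9 at a 5 µM dose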
# Cav3 T inh: blocks human Cav3.2 T-type calcium channel; 100,000 tested, 4% active; AID 449739; B-score at 10 µM; O95180; Cav3.2-expressing cells, Fluo-4 calcium fluorescence FDSS; active compounds read low;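 active = single-dose well whose peak fluorescence ratio is a statistical outlier from its plate by either plate-standardised score or position-corrected B-score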
# CYP2C19 act: cytochrome P450 2C19 (human) activation. P33261. recombinant CYP2C19, luciferin-H EGE luminescence; active compounds read high; 0 = fully inhibited enzyme, 1 = untreated enzyme. activation factor at 5 µM. 96,000 tested, under 10 active;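 active = activation factor of at least 2 at 5 µM in the primary screen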
# A number is an active result; 0 = inactive; - = no result given.
SMILES,CYP2C9 inhib,CYP2C19 inhib,CYP2C9 activ,Cav3 T inh,CYP2C19 act
CN1CCN(c2ccc(Cl)cc2NS(=O)(=O)c2ccccc2Cl)CC1,0,0,0,0,0
CCOc1c(CNCCNC(=O)c2nonc2N)cccc1OC,0,74,0,0,0
CN1CCN(C(=O)c2cc3c(C(F)(F)F)nn(C)c3s2)CC1,0,0,0,0,0
CCn1nnnc1SCC(=O)N1c2ccccc2Sc2ccccc21,-,-,-,0,-
Cc1nnc(SCc2ccon2)n1-c1ccccc1,-,-,-,0,-
CCN(CC)CCN(Cc1cc2cc3c(cc2[nH]c1=O)OCCO3)C(=O)NC1CCCCC1,0,0,0,0,0
C=CCn1c(NC(=O)c2ccc(C)cc2)c(C#N)sc1=N,0,0,0,0,0
Cc1cc2c(cc(C(=O)NCc3cccnc3)n2Cc2ccc(Cl)cc2)o1,90.8,90.7,0,0,0
O=c1c(-c2nnc(SCc3ccc(Cl)c(Cl)c3)o2)cccn1Cc1ccccc1,55.5,84.5,0,0,0
Cc1cc(NC(=O)CSc2nc3c(sc4ccccc43)c(=O)n2CCc2ccccc2)n[nH]1,0,94,0,0,0
CCOC(=O)N1CCN(C(=O)CSc2ncnc3ccccc23)CC1,0,0,0,0,0
COC(=O)c1cc(Br)c(=O)n(CCc2ccccc2)c1,0,62,0,0,0
COc1ccc(N2CCN(CCNC(=O)c3ccc(NC(=O)C4CCCO4)cc3)CC2)cc1 (stereo unspecified),0,0,0,0,0
O=S(=O)(NCCc1csc(-c2ccc(C(F)(F)F)cc2)n1)c1ccc2c(c1)OCCO2,0,0,0,0,0
Cc1c(Cl)cccc1NC(=O)CN1C(=O)CSc2ncccc21,0,64,3.6,0,0
Cc1sc2nc(C3CC3)nc(SCC(=O)N3c4ccccc4CC3C)c2c1C (stereo unspecified),98.7,65.1,0,0,0
Cc1ccc(C2CN(c3ccccc3)CC2C(=O)c2ccc(F)cc2)cc1 (stereo unspecified),0,0,0,-,0
CCCN(CCC)Cc1c(C(=O)OCC)nnn1-c1nonc1N,0,0,0,0,0
COc1cc(OC)nc(NC2OC(=O)c3ccccc32)n1 (stereo unspecified),0,0,0,0,0
CC(C)(C)CC(=O)Nc1cccc2c1CCCC2,0,0,0,0,0
Cc1cc(C)n2nc(SCN3C(=O)c4ccccc4C3=O)nc2n1,0,83,0,0,0
COc1ccc(-n2c(SCC(=O)N3CCOCC3)nc(O)c(Cc3ccccc3)c2=O)cc1,0,0,0,0,0
CCc1nnc(SCC(=O)Nc2ccc3c(c2)OCO3)o1,0,71.7,0,0,0
Nn1c(SCC(=O)Nc2ccc3c(c2)OCO3)nnc1-c1ccncc1,0,0,0,-,0
COc1ccccc1Oc1ccc2c(c1)C(=O)N(c1ccc(Br)c3cccnc13)C2=O,0,0,0,0,0
SMILES,CYP2C9 inhib,CYP2C19 inhib,CYP2C9 activ,Cav3 T inh,CYP2C19 act
Cc1ccc(S(=O)(=O)Nc2nc3ccccc3nc2NCc2ccco2)cc1,99,0,0,0,0
COc1ccc(S(=O)(=O)N2CCN(C(=O)c3cnc(C)cn3)CC2)cc1,0,50,0,0,0
CCS(=O)(=O)Nc1ccc2c(c1)N(C(C)=O)c1ccccc1CC2,70,0,0,0,0
Clc1cccc(-c2nn3c(Cn4cnc5ccccc54)nnc3s2)c1,0,0,0,0,0
C=CCn1c(COc2ccc(Cl)cc2)nnc1SCC(=O)N1CC(=O)Nc2ccccc21,0,0,2.6,0,0
CCn1c(O)c(C=Nc2ccccc2)n(-c2ccccc2)c1=S,0,0,0,0,0
COc1ccc(OCCCC(=O)Nc2cc([N+](=O)[O-])ccc2C)cc1,0,0,2.6,0,0
Nc1cc(=O)[nH]n1C1CCN(c2ccccc2)CC1,0,0,0,0,0
COc1cccc(CNn2c(-c3cccc(C)c3)nc3ccccc3c2=O)c1O,0,80,0,0,0
O=C(NNC(=O)c1ccccc1O)c1ccc(Cl)cc1,0,0,0,0,0
CCC1(C)OCC(Cn2c3ccccc3c3ccccc32)O1 (stereo unspecified),-,-,-,0,-
O=C(Nc1ccccc1)N1CCCC(c2nc(-c3cccs3)no2)C1 (stereo unspecified),0,86.9,0,0,0
COc1ccc(S(=O)(=O)Cc2ccc(C(=O)N3CCCC3)o2)cc1,0,0,0,0,0
